The panel holds about 83,000 compounds, 20% with a hit somewhere; the sample as a whole holds those more often.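 A percent growth of 40 corresponds to 60% growth inhibition; 0 means no net growth; -100 means all cells died. Active threshold: below 10.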 Activity calls are given as the source filed them.
What was measured:
Experiment in all cases: NCI-60 one-dose screen, 48 h (100 = growth as untreated, 0 = no growth, -100 = all killed)
Settings in all cases: 10 µM unless noted
NCI-H23 lung = tested on: NCI-H23 lung
NCI-H226 lung = tested on: NCI-H226 lung
NCI-H322M lung = tested on: NCI-H322M lung
HOP-62 NSCLC = tested on: HOP-62 NSCLC
NCI-H460 lung = tested on: NCI-H460 lung
HOP-92 NSCLC = tested on: HOP-92 NSCLC
NCI-H522 lung = tested on: NCI-H522 lung
A549/ATCC NSCLC = tested on: A549/ATCC NSCLC
786-0 renal = tested on: 786-0 renal
COLO 205 colon = tested on: COLO 205 colon

Measured: growth

CCCCn1c(=O)c(/C=C/C(=O)/C=C/c2ccc(O)c(OC)c2)cc2ccc(Cl)cc21
active: NCI-H226 lung -18.4% | NCI-H522 lung -4.4% | 786-0 renal -0.448%
inactive: NCI-H23 lung 27.7% | NCI-H322M lung 50.6% | HOP-62 NSCLC 59.6% | NCI-H460 lung 14.5% | HOP-92 NSCLC 77.3% | A549/ATCC NSCLC 26.4% | COLO 205 colon 29.7%

O=C(Nc1nc2ccc(C(F)(F)F)cc2s1)c1cc(Cl)ccc1O
inactive: NCI-H322M lung 10.6% | A549/ATCC NSCLC 11.3%
active: NCI-H23 lung -12% | NCI-H226 lung 5.73% | HOP-62 NSCLC 4.72% | NCI-H460 lung 4.41% | HOP-92 NSCLC -12.3% | NCI-H522 lung -15.1% | 786-0 renal 9.95% | COLO 205 colon -57.3%

CCCCc1nc(Cl)c(C2CC(c3ccc(Cl)cc3)=NN2c2cc(Cl)cc(Cl)c2)[nH]1 (stereo not given)
active: A549/ATCC NSCLC 8.64%
inactive: NCI-H23 lung 69.5% | NCI-H226 lung 92.3% | NCI-H322M lung 70.6% | HOP-62 NSCLC 52.9% | NCI-H460 lung 30.2% | HOP-92 NSCLC 94% | NCI-H522 lung 32% | 786-0 renal 41.3% | COLO 205 colon 96.1%

C#C[C@@]1(O)[C@@H](CO)O[C@@H](n2cc(I)c3c(N)ncnc32)[C@@H]1O
inactive: NCI-H226 lung 52.2% | NCI-H322M lung 20%
active: NCI-H23 lung -14.5% | HOP-62 NSCLC -3.39% | NCI-H460 lung -25.4% | HOP-92 NSCLC -23.8% | NCI-H522 lung -49.6% | A549/ATCC NSCLC -56.5% | 786-0 renal -24.3% | COLO 205 colon -50.2%

CCCn1c2cc(OCc3cn(-c4ccc(Cl)cc4)nn3)ccc2c2ccnc(C)c21
inactive: NCI-H23 lung 78.1% | NCI-H226 lung 69.5% | NCI-H322M lung 73% | HOP-62 NSCLC 70.1% | NCI-H460 lung 71.1% | HOP-92 NSCLC 50.5% | NCI-H522 lung 66.4% | A549/ATCC NSCLC 70.8% | 786-0 renal 34.8% | COLO 205 colon 44.1%

COc1cccc(C(=O)OCCn2nc3c4c(cccc42)C(=O)c2ccccc2-3)c1O
inactive: NCI-H23 lung 44.2% | NCI-H226 lung 79.9% | NCI-H322M lung 53.8% | HOP-62 NSCLC 39.5% | NCI-H460 lung 28.2% | HOP-92 NSCLC 62.1% | NCI-H522 lung 24.8% | A549/ATCC NSCLC 67.4% | 786-0 renal 72.3% | COLO 205 colon 107%

O=C1C(=O)c2c(nc3ccc(Br)cn23)-c2ccccc21
active: NCI-H23 lung -38.7% | NCI-H226 lung -92.6% | NCI-H322M lung -96.6% | HOP-62 NSCLC -96.5% | NCI-H460 lung -63.2% | HOP-92 NSCLC -75.3% | NCI-H522 lung -72.6% | A549/ATCC NSCLC -63.5% | 786-0 renal -96.9% | COLO 205 colon -82.4%

Cc1cnc(SCc2ccc(Cl)cc2)[nH]c1=S
inactive: NCI-H23 lung 94.8% | NCI-H226 lung 111% | NCI-H322M lung 89.5% | HOP-62 NSCLC 94.2% | NCI-H460 lung 113% | HOP-92 NSCLC 105% | NCI-H522 lung 78.7% | A549/ATCC NSCLC 94.4% | 786-0 renal 92.8% | COLO 205 colon 121%

CC(C)C[C@H](C(=O)O)N(C)C(=O)[C@@H]1CCCN1C(=O)[C@H](C)OC(=O)[C@H](CCC(N)=O)NC(=O)[C@@H]1CCC(=O)N1
inactive: NCI-H23 lung 109% | NCI-H226 lung 101% | NCI-H322M lung 98.5% | HOP-62 NSCLC 93.4% | NCI-H460 lung 111% | HOP-92 NSCLC 102% | NCI-H522 lung 88.7% | A549/ATCC NSCLC 92.2% | 786-0 renal 96.1% | COLO 205 colon 99.3%

CN1CCN(CC#CCOC(=O)CNC(=O)[C@]23CCC(C)(C)C[C@H]2C2=CC[C@@H]4[C@@]5(C)CC[C@H](O)C(C)(C)[C@@H]5CC[C@@]4(C)[C@]2(C)CC3)CC1
inactive: NCI-H23 lung 94.2% | NCI-H226 lung 93.5% | NCI-H322M lung 94.2% | HOP-62 NSCLC 90.4% | NCI-H460 lung 96.4% | HOP-92 NSCLC 88.7% | NCI-H522 lung 87.8% | A549/ATCC NSCLC 79.2% | 786-0 renal 80.3% | COLO 205 colon 85.4%

COc1ccc(/C=C/C(=O)c2ccc(NC(=O)CSc3nnc(-c4ccc(OC)c(OC)c4)n3-c3ccccc3)cc2)cc1
inactive: NCI-H23 lung 21.3% | NCI-H226 lung 80.7% | NCI-H322M lung 99.1% | HOP-62 NSCLC 48.5% | NCI-H460 lung 91.3% | HOP-92 NSCLC 52.7% | A549/ATCC NSCLC 80% | COLO 205 colon 26.7%
active: NCI-H522 lung -60.9% | 786-0 renal -67%

CC(C)(C)c1ccc2oc(=O)n(SC(Cl)(Cl)Cl)c2c1
inactive: NCI-H23 lung 95.1% | NCI-H226 lung 104% | NCI-H322M lung 106% | HOP-62 NSCLC 94.1% | NCI-H460 lung 96.6% | HOP-92 NSCLC 106% | NCI-H522 lung 79% | A549/ATCC NSCLC 97% | 786-0 renal 91.1% | COLO 205 colon 106%

Cc1nccc2c3ccc(OCc4cn(-c5ccccc5)nn4)cc3n(CCCc3ccccc3)c12
inactive: NCI-H23 lung 80.8% | NCI-H226 lung 85.7% | NCI-H322M lung 75.6% | HOP-62 NSCLC 78.2% | NCI-H460 lung 59.2% | HOP-92 NSCLC 57.3% | NCI-H522 lung 57.5% | A549/ATCC NSCLC 52.2% | 786-0 renal 80% | COLO 205 colon 50.7%

Cc1ccccc1NC(=O)c1sc2nc(C)c(C(C)O)cc2c1N (stereo not given)
inactive: NCI-H23 lung 79% | NCI-H226 lung 88.6% | NCI-H322M lung 86% | HOP-62 NSCLC 45.1% | NCI-H460 lung 35.4% | HOP-92 NSCLC 47.3% | NCI-H522 lung 32.8% | A549/ATCC NSCLC 36.2% | 786-0 renal 57% | COLO 205 colon 40.5%

CCOCCc1c(O)nc(SC)[nH]c1=O
inactive: NCI-H23 lung 91.9% | NCI-H226 lung 92% | NCI-H322M lung 111% | HOP-62 NSCLC 93.3% | NCI-H460 lung 107% | HOP-92 NSCLC 99.1% | NCI-H522 lung 94.7% | A549/ATCC NSCLC 103% | 786-0 renal 103% | COLO 205 colon 105%

COC(=O)c1ccc(NC(=O)CSc2nc(-c3ccc(F)cc3)nc3ccccc23)cc1
inactive: NCI-H23 lung 81.7% | NCI-H226 lung 87.4% | NCI-H322M lung 89.5% | HOP-62 NSCLC 75.5% | NCI-H460 lung 60.7% | HOP-92 NSCLC 77.7% | NCI-H522 lung 76.9% | A549/ATCC NSCLC 86.1% | 786-0 renal 105% | COLO 205 colon 93.8%

C#Cc1ccccc1NC(=O)c1sc2nc3c(cc2c1N)CCCCC3
inactive: NCI-H23 lung 88% | NCI-H226 lung 88.3% | NCI-H322M lung 101% | HOP-62 NSCLC 99.5% | NCI-H460 lung 104% | HOP-92 NSCLC 93.2% | NCI-H522 lung 71.5% | A549/ATCC NSCLC 99.2% | 786-0 renal 123% | COLO 205 colon 105%

O=c1[nH]c(-c2cccc(F)c2)cc2cc(F)ccc12
active: COLO 205 colon -2.11%
inactive: NCI-H23 lung 45.9% | NCI-H226 lung 96.3% | NCI-H322M lung 59.1% | HOP-62 NSCLC 31.9% | NCI-H460 lung 13.9% | HOP-92 NSCLC 70.7% | NCI-H522 lung 11.3% | A549/ATCC NSCLC 25.6% | 786-0 renal 44.2%

Nc1cc(N)nc(SCC(=O)O)n1
inactive: NCI-H23 lung 102% | NCI-H226 lung 103% | NCI-H322M lung 102% | HOP-62 NSCLC 104% | NCI-H460 lung 106% | HOP-92 NSCLC 97.3% | NCI-H522 lung 79.7% | A549/ATCC NSCLC 88% | 786-0 renal 99.1% | COLO 205 colon 114%

COc1ccc2nc(-c3ccc(OC)c(OC)c3)cc(-c3nnc(SCC(=O)Nc4ccc(C(C)=O)cc4)o3)c2c1
inactive: NCI-H23 lung 104% | NCI-H226 lung 96.9% | NCI-H322M lung 103% | HOP-62 NSCLC 107% | NCI-H460 lung 105% | HOP-92 NSCLC 116% | NCI-H522 lung 88.3% | A549/ATCC NSCLC 94% | 786-0 renal 101% | COLO 205 colon 116%

C/C(=N\NC(=O)c1ccncc1)c1ccc(N)cc1
inactive: NCI-H23 lung 101% | NCI-H226 lung 102% | NCI-H322M lung 91.5% | HOP-62 NSCLC 95.8% | NCI-H460 lung 99.3% | HOP-92 NSCLC 80.6% | NCI-H522 lung 75.4% | A549/ATCC NSCLC 90.6% | 786-0 renal 99% | COLO 205 colon 117%

Cc1c(Cl)cccc1NC(=O)c1sc2nc3c(cc2c1N)COCC3
inactive: NCI-H23 lung 36.4% | NCI-H226 lung 76.1% | NCI-H322M lung 60.6% | HOP-62 NSCLC 24.5% | NCI-H460 lung 15.6% | HOP-92 NSCLC 36.3% | NCI-H522 lung 17.3% | A549/ATCC NSCLC 45.9% | 786-0 renal 25.9% | COLO 205 colon 24.1%

COC(=O)/C=C1\SC(=Nc2cccc(OC)c2)N(CCc2c[nH]c3ccccc23)C1=O
inactive: NCI-H23 lung 67.9% | NCI-H226 lung 98.2% | NCI-H322M lung 76.8% | HOP-62 NSCLC 53% | NCI-H460 lung 80.7% | HOP-92 NSCLC 46.6% | NCI-H522 lung 28.4% | A549/ATCC NSCLC 61.4% | 786-0 renal 76.7% | COLO 205 colon 75.8%

CC[C@H](Nc1ncnc2nc[nH]c12)c1nc2cccc(CC(=O)c3ccc(C(=O)NO)cc3)c2c(=O)n1-c1ccccc1
inactive: NCI-H23 lung 94.1% | NCI-H226 lung 84.9% | NCI-H322M lung 90.4% | HOP-62 NSCLC 83.2% | NCI-H460 lung 89.9% | HOP-92 NSCLC 72.6% | NCI-H522 lung 51.4% | A549/ATCC NSCLC 88.4% | 786-0 renal 98.9% | COLO 205 colon 95.4%

O=C1C(Cl)=C(NCCCN(CCCNC2=C(Cl)C(=O)c3ccccc3C2=O)C2=C(Cl)C(=O)c3ccccc3C2=O)C(=O)c2ccccc21
active: NCI-H23 lung -13.5% | COLO 205 colon -13.8%
inactive: NCI-H226 lung 88.1% | NCI-H322M lung 61.5% | HOP-62 NSCLC 102% | NCI-H460 lung 39.2% | HOP-92 NSCLC 87.9% | NCI-H522 lung 73.8% | A549/ATCC NSCLC 45.6% | 786-0 renal 90.5%

From PubChem BioAssay (NCI)
